Bioassay records: PubChem BioAssay, National Center for Advancing Translational Sciences (NCATS)
Cycloheximide cs = counter-screen for Shiga toxin inhibitors: cycloheximide protein synthesis inhibition; max response, %; 300,000 compounds, 12% hits; cell reporter, cycloheximide protein synthesis inhibition counterscreen; in the data active means max response mostly above about 13%, no sharp cut-off; inactive means mostly below about 14%; further: read at 38.3 µM for the half of the compounds with a filed dose
FMDV antiviral = blocks foot and mouth disease virus; 410,000 compounds, 1.2% hits; FMDV antiviral cell-based qHTS; Potency, µM (top dose mostly 57.9 µM), usual class: inhibitors; calls by dose curve; tested in HEK293T cells; further: read-out not given here; nearly all actives have a fitted effect of over 45% in size
HCV inh = blocks hepatitis C virus; Huh7.5.1 HCVcc-Cre infection, luciferase reporter, 44 h; Potency, µM (top dose mostly 41.8 µM), most hits filed as inhibitors; 340,000 compounds, 3.4% hits; AID 651820; active means well fitted inhibition curve with a large enough effect; inconclusive means small, poorly fitted or top-dose-only effect, or another doubt; inactive means no such curve, though single readings can be large or run the other way
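Luciferase read-out (15 sec integration) after a 15 min room-temperature substrate step quantifies HCVcc-Cre infection. Cells, 1,000 per well, had compound added 4 h post-plating, then virus at ~0.5 moi, and were cultured 44 h.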
MARV entry inh = inhibitors of Marburg virus binding or cell entry; AID 540276; Potency, µM (titrated, usually from 37.8 µM), hits mostly inhibitors; Marburg virus pseudotyped entry inhibition, cell reporter; 300,000 compounds, 1.8% hits; calls by dose curve; tested in HEK293 cells
Shiga inhibitor = Shiga toxin inhibition; Vero cells, Shiga toxin protein synthesis inhibition reporter; inhibition, % at 38.7 µM; 290,000 compounds, 9.2% hits; AID 2315; in the data active means inhibition mostly above about 28%, no sharp cut-off; inactive means mostly below about 43%
Lassa entry inh = blocks Lassa virus binding to or entry into cells. Lassa virus pseudotype entry inhibition, cell reporter. Potency, µM (doses to about 37.9 µM), actives largely listed as inhibitors. 300,000 compounds, 1.2% hits. AID 540256; calls by dose curve; tested in HEK293 cells; further: nearly all actives have a fitted effect of over 50% in size
Of the large screens only hits and unclear results are named; the others gave an inactive call; ! = not active in a repeat. A selection: hits, their analogues and other compounds. The true share with any hit is near 13%.

COc1ccc(NS(=O)(=O)c2cccc(C(=O)NC3CCN(Cc4ccccc4)CC3)c2)cc1	HCV inh inconclusive, MARV entry inh inconclusive, Lassa entry inh inconclusive
COc1cc(C(=O)NCC(=O)Nc2c(C)cccc2C)ccc1OCc1ccccc1	HCV inh inconclusive, MARV entry inh inconclusive (no result: Cycloheximide cs, Shiga inhibitor)
N#C/C(=C\c1ccc(-c2cc(Cl)ccc2Cl)o1)C(=O)Nc1cccc2ncccc12	MARV entry inh inconclusive, Lassa entry inh 3.7µM (no result: Cycloheximide cs, FMDV antiviral, HCV inh, Shiga inhibitor)
Cc1ccc(-c2csc(NC(=O)C3CSC4(C)CCC(=O)N34)n2)cc1 (configuration not stated)	none (no result: Cycloheximide cs, Shiga inhibitor)
O=C(CCc1ccccc1)Nc1cc2c(cc1C(=O)O)OCCCO2	none (no result: Cycloheximide cs, Shiga inhibitor)
Cn1c(=O)[nH]c(=O)c2c1nc(NC1CCCCC1)n2CCO	none (no result: MARV entry inh, Lassa entry inh)
O=C(N/N=C/c1sc(=O)n(-c2ccccc2)c1Cl)c1ccccc1	Cycloheximide cs 28, HCV inh inconclusive, Shiga inhibitor 76
Cc1ccsc1C=Nc1ccc(O)cc1	Cycloheximide cs 15, MARV entry inh inconclusive, Lassa entry inh inconclusive
CCNC(=O)COC(=O)c1[nH]c(C)c(C(=O)OC)c1C	Cycloheximide cs 43, MARV entry inh inconclusive, Shiga inhibitor 71
CC(C)(C)OC(=O)N1CCCC(C(=O)Nc2cccc(C(=O)NCCCCc3ccccc3)c2)C1 (configuration not stated)	FMDV antiviral inconclusive, MARV entry inh inconclusive (no result: Cycloheximide cs, Shiga inhibitor, Lassa entry inh)
Nn1c(SCc2cccc(F)c2)nnc1-c1ccncc1	none (no result: MARV entry inh, Lassa entry inh)
CC(=O)c1ccc(Nc2nc(=O)c3cccnc3s2)cc1	Cycloheximide cs 39, MARV entry inh inconclusive, Shiga inhibitor 70, Lassa entry inh inconclusive
CCOC(=O)c1c(C)c(C(=O)NCCc2ccccc2)c(C)n1C	Cycloheximide cs 40.3, Shiga inhibitor 104.0 (no result: MARV entry inh, Lassa entry inh)
CC(=O)N(Cc1cccnc1)c1cccc(-c2nc3ccccc3s2)c1	HCV inh inconclusive, MARV entry inh inconclusive
Cc1ccc(Nc2nnc(-c3ccc(N4CCOCC4)c([N+](=O)[O-])c3)c3ccccc23)cc1	HCV inh 25.1µM, MARV entry inh inconclusive, Lassa entry inh inconclusive
COC(=O)[C@@]1(Cc2ccc(OC)cc2)[C@H]2c3cc(C(=O)N(C)C)n(Cc4ccc(OC(F)(F)F)cc4)c3C[C@H]2CN1C(=O)c1ccccc1	HCV inh inconclusive, MARV entry inh 9.2µM, Lassa entry inh inconclusive
COc1ccc(/C=C(/NC(=O)c2ccccc2)c2nc3ccccc3[nH]2)cc1OC	Lassa entry inh inconclusive
COc1ccc(NC(=O)c2ccccc2NC(=O)COc2ccccc2)cc1	none
CCOc1cc(-c2cc(-c3ccc(C)cc3)nc(N)c2C#N)ccc1O	FMDV antiviral inconclusive, HCV inh 25µM, MARV entry inh inconclusive, Lassa entry inh inconclusive
Cc1ccc(C(=O)Nc2ccc(S(=O)(=O)N3CCN(C)CC3)cc2)o1	MARV entry inh inconclusive, Lassa entry inh inconclusive
CC(=O)N1c2ccccc2[C@H](C)[C@H]1C	none (no result: Cycloheximide cs, MARV entry inh, Shiga inhibitor, Lassa entry inh)
O=C(O)CCC(=O)Nc1sc2c(c1C(=O)Nc1ccccc1)CCCCC2	MARV entry inh inconclusive, Shiga inhibitor 39.6, Lassa entry inh inconclusive
CCc1ccc(NCCC(=O)c2ccc(Cl)cc2)cc1	MARV entry inh inconclusive (no result: FMDV antiviral)
CC(=O)Nc1ccc(NS(=O)(=O)c2ccc(-c3csc(C)n3)s2)cc1	Lassa entry inh inconclusive
COC(=O)Cc1ccc(OC(=O)CCS(=O)(=O)c2ccc(Cl)cc2)cc1	none (no result: Cycloheximide cs, Shiga inhibitor)
O=C(Nc1ccc(N2CCOCC2)c(Cl)c1)c1cc(F)c(F)cc1Cl	Cycloheximide cs 19, HCV inh inconclusive
COc1ccc(/C=C/C(=O)Nc2cc(S(=O)(=O)N3CCOCC3)ccc2C)cc1OC	none
C=CCc1ccc(OCCCCNC(C)CC)c(OC)c1 (configuration not stated)	HCV inh 8.9µM, MARV entry inh inconclusive
CC(=O)c1cc2c(cc1NC(=O)CCc1ccccc1)OCO2	Cycloheximide cs 24.0, HCV inh inconclusive
Cc1ccc(CNc2ccc(N3CCN(C)CC3=O)cc2)cc1	none (no result: Cycloheximide cs, HCV inh, MARV entry inh, Shiga inhibitor, Lassa entry inh)
O=C(CN(C(=O)CNS(=O)(=O)c1ccccc1)c1ccc(Cl)cc1)NCC1CCCO1 (configuration not stated)	none (no result: Lassa entry inh)
Cc1nc2c(cc1C(=O)N/N=C/c1ccc(O)c(O)c1)c(=O)n(C)c(=O)n2C	HCV inh inconclusive
CCCCN(CCCNC(=O)c1ccc2c(c1)NC(=O)CN2C)c1ccccc1	FMDV antiviral 22µM (no result: Cycloheximide cs, HCV inh, MARV entry inh, Shiga inhibitor, Lassa entry inh)
CC(=O)c1cc2c(cc1NC(=O)Cc1ccsc1)OCO2	HCV inh 5.62µM (no result: Cycloheximide cs, MARV entry inh, Shiga inhibitor, Lassa entry inh)
CCCCCCC(C)(C)c1ccc([C@@H]2C[C@H](O)CC[C@@H]2CCCO)c(O)c1	FMDV antiviral inconclusive, MARV entry inh 13µM (no result: Cycloheximide cs, HCV inh, Shiga inhibitor, Lassa entry inh)
CC(=O)c1ccc2c3c(cccc13)C(=O)N(CCc1ccccc1)C2=O	Cycloheximide cs 31.8, Shiga inhibitor 48.6 (no result: MARV entry inh, Lassa entry inh)
COc1ccc(OC)c(C(O)c2ncc(-c3cccc4ccccc34)[nH]2)c1 (configuration not stated)	none (no result: Cycloheximide cs, HCV inh, MARV entry inh, Shiga inhibitor, Lassa entry inh)
O=C(NCc1ccccc1)c1cccnc1	none (no result: MARV entry inh, Lassa entry inh)
Cc1ccc(-c2nc3ccc(Cl)cc3n2OC(=O)N(C)C)cc1	MARV entry inh inconclusive, Shiga inhibitor 124.3
Cc1cccc(N2CCN(C(=O)CC(NC(=O)c3ccccc3Cl)c3ccccc3)CC2)c1C (configuration not stated)	MARV entry inh 11.6µM, Lassa entry inh inconclusive
O=[N+]([O-])c1ccc2c(c1)c1ccccc1n2CCO	none
CN(C)CCCC1(c2ccc(F)cc2)OCc2cc(C#N)ccc21 (configuration not stated)	HCV inh inconclusive, MARV entry inh 16µM!, Lassa entry inh inconclusive
O=C(Nc1sc2c(c1C(=O)O)CCC2)c1ccccc1Cl	Lassa entry inh inconclusive (no result: Shiga inhibitor)
COc1ccc(/C=C2\N=C(SC)NC2=O)cc1	Shiga inhibitor 120
CCOc1ccc(C(=O)N[C@H](C(=O)N2CCN(c3ncccn3)CC2)C(C)C)cc1	none (no result: Cycloheximide cs, HCV inh, MARV entry inh, Shiga inhibitor, Lassa entry inh)
Cc1nc([N+](=O)[O-])cn1CCC#N	none
CCC(=O)Nc1ccc(-c2nnc(-c3ccccc3)o2)cc1	Cycloheximide cs 18.1, MARV entry inh inconclusive, Lassa entry inh inconclusive
CC(=O)Nc1ccc(NC(=O)CCCCCn2nnc3ccccc3c2=O)cc1	none
COc1ccc(CNC(=O)[C@H](C)NC(=O)[C@@H]2Cc3ccccc3CN2)cc1	none
Clc1ccc(OCc2nnc3n2N=C(c2ccc4c(c2)OCCO4)CS3)c(Cl)c1	Cycloheximide cs 15, HCV inh inconclusive, MARV entry inh inconclusive, Lassa entry inh inconclusive
Cc1ccc(/C(O)=C2\C(=O)C(=O)N(Cc3cccnc3)C2c2ccccc2[N+](=O)[O-])cc1 (configuration not stated)	Cycloheximide cs 37.3, MARV entry inh inconclusive, Shiga inhibitor 83.3
CC(NC(=O)CCSc1nc(-c2ccco2)cc(C(F)(F)F)n1)c1ccccc1 (configuration not stated)	HCV inh inconclusive, MARV entry inh inconclusive
